Screens (PubChem)
TSG101-PTAP inh: blocks PTAP/TSG101 interaction to inhibit HIV-1 budding; Potency, µM (highest dose often 115 µM), for the others: at the highest dose activity change, negative = inhibition, actives largely listed as inhibitors; 340,000 tested, under 10 active; AID 493005; Fluorescence polarization, FITC-PTAP peptide / Tsg101 binding; active means well fitted inhibition curve with a large enough effect in the main read-out, with a control signal flat, not every such curve was filed as active; inconclusive means small, poorly fitted or top-dose-only effect, or effect the other way, or a change in a side signal; inactive means no such curve, though single readings can be large or run the other way; further: % of control where 0% means no effect
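Tsg101 binding domain (10 uM final) was mixed with compound and a FITC-labeled PTAP peptide (50 nM final) in HEPES pH 7.5 buffer with NaCl, Tween 20, EDTA and TCEP; fluorescence polarization was read after 20 min at r.t.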
Eya2 phos inh: blocks the phosphatase activity of human Eya2; O00167; 330,000 tested, 0.006% active; Potency, µM (titrated, usually from 76.9 µM), inactives show at the top dose activity, negative = inhibition, hits mostly inhibitors; recombinant Eya2, OMFP fluorescence dephosphorylation (OMFP is methylfluorescein phosphate); further: on the % scale 0 is the no-effect control and ±100 the full control effect
Target sequence (O00167 whole entry, looked up): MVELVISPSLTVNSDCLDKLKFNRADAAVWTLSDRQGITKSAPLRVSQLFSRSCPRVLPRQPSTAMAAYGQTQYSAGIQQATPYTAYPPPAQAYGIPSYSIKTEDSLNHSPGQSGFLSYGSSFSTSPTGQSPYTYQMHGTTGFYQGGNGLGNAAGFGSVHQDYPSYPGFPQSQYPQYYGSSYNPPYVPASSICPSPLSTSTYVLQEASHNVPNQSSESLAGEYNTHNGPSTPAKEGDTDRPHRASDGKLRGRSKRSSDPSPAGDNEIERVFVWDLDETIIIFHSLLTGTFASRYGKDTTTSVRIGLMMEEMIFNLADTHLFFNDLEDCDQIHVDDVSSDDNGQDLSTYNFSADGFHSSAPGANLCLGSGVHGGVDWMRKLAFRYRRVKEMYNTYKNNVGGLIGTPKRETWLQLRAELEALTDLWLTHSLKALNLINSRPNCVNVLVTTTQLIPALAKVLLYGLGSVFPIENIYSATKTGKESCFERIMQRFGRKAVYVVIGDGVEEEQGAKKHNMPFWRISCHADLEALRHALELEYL
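Eya2 protein (added as 0.2 uM solution) was preincubated with compound for 10 min at ambient temperature in 50 mM HEPES pH 7.5, 50 mM NaCl, 5 uM MgCl2, 0.05% BSA, 1 mM DTT. OMFP (added at 50 uM) then reacted 10 min; fluorescence read at 485/525 nm.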
RGS4 inh: human RGS4 inhibition; 390,000 tested, 0.039% active; Transcreener GDP fluorescence polarization, RGS4-accelerated GTP hydrolysis; Potency, µM (highest dose often 114 µM), for the others: at the highest dose activity change, negative = inhibition, hits mostly inhibitors; P49798; further: on the % scale 0 is the no-effect control and ±100 the full control effect; nearly all actives have a fitted effect of over 75% in size
Target sequence (P49798 whole entry, looked up): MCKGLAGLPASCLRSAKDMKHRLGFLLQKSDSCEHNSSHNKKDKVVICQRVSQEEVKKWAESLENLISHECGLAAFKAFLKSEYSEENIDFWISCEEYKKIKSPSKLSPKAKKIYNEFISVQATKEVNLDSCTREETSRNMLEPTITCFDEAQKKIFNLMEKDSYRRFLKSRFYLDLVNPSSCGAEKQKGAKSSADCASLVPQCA
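MLSMR compounds (23 nl, pin-transferred) preincubated 10 min at room temperature with a 500nM (2x) first reagent, then RGS4 at 900nM (2x) plus Transcreener GDP mix added; fluorescence polarization (620/688 nm) read before and after 90 min at 30 °C.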
USP2a inh: blocks human ubiquitin-specific protease USP2a; Potency, µM (highest dose often 38.3 µM), inactives show top-dose activity change, negative = inhibition, hits mostly inhibitors; AID 463254; USP2 core, Ub-CHOP2 coupled fluorogenic reporter, 485/531; 330,000 tested, 0.01% active; O75604;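 further: plate controls were DMSO wells for no effect and full inhibition by NEM control for full effect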
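USP2 core (10nM final) preincubated 30min RT with compound in 20mM Tris-HCl pH 8.0, 2mM CaCl2, 2mM beta-mercaptoethanol, 0.05% CHAPS; 25nM Ub-CHOP2 plus 25nM reporter substrate added, fluorescence (Ex485/Em531) read after 60min.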
Starred values were filed as active, the others as inactive; i = inactive; ? = inconclusive; nt = no result shown; ! = not confirmed by another sample; [ ] = another dose, or the depositor's remark. Shown are actives, neighbours in structure and some others; about 0.046% of the full set was active somewhere. Unless noted, the call rests on the fitted dose curve; in most records, active means well fitted curve in the direction sought with a large enough effect; inconclusive means small, poorly fitted or top-dose-only effect, or another doubt; inactive means no such curve, though single readings can be large; an effect the other way counts as inactive or inconclusive. Potency means the concentration at half of the fitted maximal effect.

SMILES | TSG101-PTAP inh | Eya2 phos inh | RGS4 inh | USP2a inh
Oc1ccc2ccccc2c1SSc1c(O)ccc2ccccc12 | nt | 14.0% | 1.68µM* | nt
COc1ccc(-c2nc3ccccn3c2Nc2ccccc2C)cc1 | nt | nt | 28.4% | nt
N[C@@H](CCC(=O)N[C@@H](CSN=O)C(=O)NCC(=O)O)C(=O)O | -5.7% | 7.7% | ? | 2.5%
COc1cc(OC)c(NC(=O)c2csc3c2CCC(C)C3)cc1Cl (stereo not given) | nt | nt | -4.2% | nt
CCC(=O)NC1Cc2ccccc2C(c2ccccc2)C1 (stereo not given) | nt | nt | 23.8µM* | nt
CN(C)CCOCCP(=O)(c1ccccc1)c1ccccc1 | -9.7% | 4.0% | 10.6% | 10µM*
COC(=O)c1nc(N2CCN(S(=O)(=O)c3ccc(C)cc3)CC2)c2ccccc2n1 | nt | nt | -3.9% | nt
O=S(=O)(c1ccc(Oc2ccc3c(c2)OCO3)c(S(=O)(=O)N2CCOCC2)c1)N1CCOCC1 | nt | nt | -13.3% | nt
O=c1[nH]cc(CCc2ccccc2)c2ncncc12 | nt | nt | 16.5% | nt
CO/S(=N\S(=O)(=O)c1ccc(Cl)cc1)c1ccc([N+](=O)[O-])cc1 (stereo not given) | nt | 13.3% | 11.9µM* | nt
CCCNC(=O)Cn1c(SCc2ccccc2C)nc2ccncc21 | nt | nt | -4.4% | nt
O=C1NC(=Nc2ccccc2)S/C1=C\C=C\c1ccco1 | -0.7% | 0.9% | ? | 5.62µM*
CC(SC1=NS(=O)(=O)c2ccccc21)C(=O)O (stereo not given) | nt | nt | 9.1% | nt
O=C1Nc2ccc(I)cc2/C1=C/c1cc(Br)c(O)c(Br)c1 | nt | 21.8% | 9.47µM* | nt
C[C@H]1O[C@@H](O[C@H]2[C@@H](O)C[C@H](O[C@H]3[C@@H](O)C[C@H](O[C@H]4CC[C@@]5(C)[C@H](CC[C@@H]6[C@@H]5C[C@@H](O)[C@]5(C)[C@@H](C7=CC(=O)OC7)CC[C@]65O)C4)O[C@@H]3C)O[C@@H]2C)C[C@H](O)[C@@H]1O | 0.6% | 4.1% | 1.68µM*! | 2.3%
O=C(Cc1ccc(Cl)cc1)NNS(=O)(=O)c1ccc([N+](=O)[O-])cc1 | -6.2% | 4.9% | -6.0% | 2.3%
NCc1c(O)ccc2ccccc12 | nt | -2.7% | nt | 1.6%
Cc1ccc(S(=O)(=O)N[C@@H](Cc2ccccc2)C(=O)CCl)cc1 | -5.5% | -8.1% | 7.52µM* | 4.3%
O=C(c1ccc2c(=O)n(CC3CCCO3)c(=S)[nH]c2c1)N1CCN(C(=O)c2ccco2)CC1 (stereo not given) | nt | nt | -27.6% | nt
Cc1ccc2c(c1)/C(=C/c1ccccc1)C(=O)N2 | -0.6% | ? | -21.8% | -4.1%
CN1CCN(c2oc(-c3ccc(OCc4ccc(Cl)cc4)cc3)nc2C#N)CC1 | nt | nt | 12.8% | nt
CCSc1nnc(NC(=O)C2CCN(C(=O)c3ccco3)CC2)s1 | nt | nt | 8.6% | nt
Cc1cc(-c2ccc(N=Nc3c(S(=O)(=O)O)cc4cc(S(=O)(=O)O)cc(N)c4c3O)c(C)c2)ccc1N=Nc1c(S(=O)(=O)O)cc2cc(S(=O)(=O)O)cc(N)c2c1O | nt | ? | nt | 10µM*
CN(C)CC(O)Cn1c2ccc(Br)cc2c2cc(Br)ccc21 (stereo not given) | nt | nt | 0.67µM* | nt
O=C(O)CC/C=C\CC[C@H]1[C@@H](N2CCCCC2)[C@@H](O)C[C@@H]1OCc1ccc(-c2ccccc2)cc1 | nt | nt | 8.44µM* | nt
SMILES | TSG101-PTAP inh | Eya2 phos inh | RGS4 inh | USP2a inh
C[C@H](Cc1ccc(O)c(O)c1)[C@@H](C)Cc1ccc(O)c(O)c1 | nt | -3.8% | 15µM* | nt
O=C(COCc1cc(-c2cccs2)on1)NCc1cccc(Cl)c1 | nt | nt | -19.4% | nt
CCOc1cccc(C2C=C(c3ccc4c(c3)OCO4)NC(c3ccc(Br)cc3)N2)c1O (stereo not given) | nt | nt | -2.8% | nt
Cc1ccc(S(=O)(=O)/C=C\C#N)cc1 | nt | nt | i | nt
CC(Cc1ccc(O)c(O)c1)C(C)Cc1ccc(O)c(O)c1 (stereo not given) | -1.5% | nt | -28.7% | nt
Cc1ccc(S(=O)(=O)/C=C/C#N)cc1 | nt | 8.8% | 5.97µM* | nt
CC(=O)[C@H](CC(C)C)NC(=O)[C@@H](CC(C)C)NC(=O)[C@H](CC(C)C)NC(=O)OCc1ccccc1 | nt | nt | 8.44µM* | nt
Cc1ccc(S(=O)(=O)N2CCN(c3nc(-c4cccs4)nc4cccnc34)CC2)cc1 | nt | nt | 15.1% | nt
O=C(CNC(=O)C1CCCCC1)OCC(=O)c1ccc([N+](=O)[O-])cc1 | nt | nt | 1.2% | nt
CC(=O)c1ccc2c(c1)C1C=CCC1C(C(=O)O)N2 (stereo not given) | -3.7% | 9.1% | ? | 11.2µM*
O=S(=O)(Nc1cc(Br)cc2cccnc12)c1cccc2ccccc12 | nt | nt | -0.1% | nt
Oc1cc(O)cc(/C=C/c2ccc(O)c(O)c2)c1 | -0.5% | -0.9% | 21.2µM*! | 0.5%
CCC(=O)N[C@@H]1CCc2cccc(OC)c2C1 | nt | nt | 468.3%[56.9 µM] | nt
C/C=C/c1ccc(O)c(OC)c1 | 0.5% | 15.0% | 9.0% | -7.7%
C#CCOCCOCCOCCNc1nc(N2CCN(C(=O)CCCCCCCCCCNC(=O)[C@H]([C@@H](C)CC)n3cc(CCCCCN)nn3)CC2)nc(N2CCN(C(=O)CCCCCCCCCCNC(=O)[C@@H]([C@H](C)O)n3cc(C)nn3)CC2)n1 | 46.5% | 28.2µM* | -54.2% | 10µM*
COc1cccc(S(=O)(=O)N2CCN(c3nc(-c4cccs4)nc4ccccc34)CC2)c1 | nt | nt | 6.9% | nt
O=S(=O)(O)c1cc(O)c2c(O)c(N=Nc3cc(Cl)ccc3O)c(S(=O)(=O)O)cc2c1 | ? | ? | -60.3%[56.9 µM] | -13.5%
CN(C)c1ccc(NC(=O)CCSc2nc(-c3ccco3)cc(C(F)(F)F)n2)cc1 | nt | nt | -21.3% | nt
C#CCOCCOCCOCCNc1nc(N2CCN(C(=O)CCCCCCCCCCNC(=O)[C@H](CCCCN)n3cc(C)nn3)CC2)nc(N2CCN(C(=O)CCCCCCCCCCNC(=O)[C@@H]([C@H](C)CC)n3cc(CCCCCN)nn3)CC2)n1 | nt | -17.5% | nt | ?
N#CC(=C(\N)Sc1ccccc1N)/C(C#N)=C(/N)Sc1ccccc1N | nt | 4.8% | 9.47µM* | nt
CCCN1CNc2c(c(=O)[nH]c(=S)n2CCc2ccc(OC)cc2OC)C1 | nt | nt | -3.0% | nt
Cn1c(=O)c(C(=O)Nc2ncccc2O)c(O)c2ccccc21 | -9.8% | 56.2µM* | -9.8% | ?
Nc1ccccc1SCc1ccccc1 | -2.3% | -15.7% | -36.0%[56.9 µM] | -8.5%
Cc1ccc(Nc2c(-c3ccc(C)s3)nc3cccc(C)n23)cc1 | nt | nt | -9.7% | nt
CC(=O)NCCc1c(Cc2ccccc2)[nH]c2ccccc12 | nt | nt | 26.7µM*! | nt
[N-]=[N+]=Nc1ccc(C(=O)CSC[C@H](NC(=O)CC[C@H](N)C(=O)O)C(=O)NCC(=O)O)cc1 | nt | 0.3% | 3.36µM* | nt
Cc1ccc(S(=O)(=O)N2CCN(c3nc(-c4ncccn4)nc4ccccc34)CC2)cc1 | nt | nt | 3.6% | nt
CCCn1c(=O)c(C(=O)Nc2ncccc2O)c(O)c2ccccc21 | -0.2% | -1.2% | -4.5% | 3.1%
Cc1ccc2c(c1)C1C=CCC1C(C(=O)O)N2 (stereo not given) | nt | -5.7% | nt | 2.3%
CCCc1nn2c(=O)cc(COC(=O)c3cccc(NC(=O)c4ccc(OCC)cc4)c3)nc2s1 | nt | nt | -7.6% | nt
